# Assay outcomes from PubChem.
# VACV Venus inh: inhibitors of vaccinia virus (Venus reporter); Vaccinia virus Venus reporter expression, fluorescence; Potency, µM (highest dose often 36.5 µM), for inactives: top-dose activity change, negative = inhibition, most hits filed as inhibitors; actives 0.46% (n = 330,000); calls by dose curve; tested in A549 cells; also: potency is read from the fitted curve at half-maximal effect; nearly all actives have a fitted effect of over 30% in size
# FMDV antiviral: antivirals against foot and mouth disease virus. actives 1.2% (n = 410,000). FMDV antiviral cell-based qHTS. AID 1159524. Potency, µM (titrated, usually from 57.9 µM), for the others: top-dose activity change, negative = inhibition, most hits filed as inhibitors; calls by dose curve; tested in HEK293T cells; also: read-out not given here; potency is read from the fitted curve at half-maximal effect; nearly all actives have a fitted effect of over 45% in size
# HCMV inh: blocks human cytomegalovirus replication. HFF cells, HCMV-luciferase reporter, 72 h; stronger effect = lower value. activity change, negative = inhibition, % at 57.5 µM. actives 4.5% (n = 410,000); in the data active = activity change below about -60%; inconclusive = no clear call, values can overlap the other calls; inactive = above about -39%
#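 Human foreskin fibroblasts infected with luciferase-reporter HCMV at MOI 1 PFU/cell, compounds at two doses. Luciferase measured 72 h post infection; normalized to buffer-only basal and Salinomycin (10uM) controls.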
# VACV mCherry inh: vaccinia inhibition (mCherry reporter); Vaccinia virus mCherry reporter infection, fluorescence; Potency, µM (titrated, usually from 36.5 µM), without a hit: at the top dose activity change, negative = inhibition, hits mostly inhibitors; actives 0.63% (n = 310,000); calls by dose curve; tested in A549 cells; also: potency is read from the fitted curve at half-maximal effect; nearly all actives have a fitted effect of over 35% in size
# Marburg entry inh: inhibitors of Marburg virus binding or cell entry | Marburg virus pseudotyped entry inhibition, cell reporter | Potency, µM (titrated, usually from 37.8 µM), inactives show at the highest dose activity change, negative = inhibition, usual class: inhibitors | AID 540276 | actives 1.8% (n = 300,000); calls by dose curve; tested in HEK293 cells; also: potency is read from the fitted curve at half-maximal effect
# LASV entry inh: Lassa virus entry inhibition; Lassa virus pseudotype entry inhibition, cell reporter; Potency, µM (titrated, usually from 37.9 µM), for inactives: at the top dose activity change, negative = inhibition, hits mostly inhibitors; actives 1.2% (n = 300,000); AID 540256; calls by dose curve; tested in HEK293 cells; also: potency is read from the fitted curve at half-maximal effect; nearly all actives have a fitted effect of over 50% in size
# Active calls of the source: *; i = inactive; u = inconclusive; x = not tested or not shown; ! = not active in a repeat; [ ] = another dose, or the depositor's remark. Only some compounds are listed: those with a hit (about 6.5% of all), similar ones and a draw of the others. % is scaled to controls: 0 for no effect and ±100 for the full control effect.
SMILES,VACV Venus inh,FMDV antiviral,HCMV inh,VACV mCherry inh,Marburg entry inh,LASV entry inh
c1csc(CNc2ccnc(-c3ccoc3)n2)c1,x,9%,x,x,x,x
O=C(Nc1ccc(NC(=O)c2ccc([N+](=O)[O-])o2)cc1Cl)c1ccco1,-18%,-4%,-73*,-22%,-12%[46.1 µM],0%
O=C(CNC(=O)c1cccs1)c1ccc(F)cc1,-3%,-26%,-75*,-17%,u,-22%
O=S(=O)(Cc1ccccc1)N1CCN(c2nc(-c3cccs3)nc3ccccc23)CC1,-4%,x,x,-8%,x,x
O=[N+]([O-])/C(C(=C(Cl)Cl)N1CCOCC1)=C1\NCCO1,10µM*,5%,13,16µM*,-13%,19%
O=[N+]([O-])c1ccc(Oc2ccc(S(=O)(=O)N3CCOCC3)cc2)cc1,0%,-19%,u,u,u,u
COc1ccc(C(=O)c2c3ccccc3[n+]([O-])n2CCCN)cc1,-6%,-3%,-96*!,-12%,x,x
C=C(c1nc2ccccc2s1)C1Cc2cccc3c2N(CCC3)C1 (stereo not given),i,x,x,i,x,x
Cc1ccc([C@H]2C[C@H](O)[C@@H](n3cc(-c4ccc(F)cc4)nn3)CN2CC2CCCCC2)cc1,-22%,-6%,5,i,x,28µM*
O=C(CN1CCN(c2ccc(O)cc2)CC1)Nc1cc(S(=O)(=O)N2CCCCC2)ccc1Cl,-6%,0%,-74*,-16%,-26%[46.1 µM],-26%
CCOC(=O)CN1C(=O)[C@]2(OCCC=C[C@@H]2C)c2cc(OC)ccc21,x,x,x,x,13%[14.2 µM],x
COc1ccc(OCC(O)CN(C2CCCCC2)C2CCCCC2)cc1 (stereo not given),-17%,-1%,3,-23%,u,15µM*
CC(=O)Nc1ccc(S(=O)(=O)NC2CCSc3ccccc32)cc1 (stereo not given),-11%,6%,-30,-20%,10µM*,u
COc1cc2nc(C3CCC3)nc(N3CCN(c4ccccn4)CC3)c2cc1OC,-8%,18µM*,x,-11%,u,u
O=C(NCCc1c[nH]c2ccccc12)c1cccc(S(=O)(=O)Nc2ccccc2Cl)c1,-22%,-19%,-100*,u,-1%,-10%
CC(C)CC(C(=O)NCC1CCN(Cc2ccc(F)cc2)CC1)N1Cc2ccccc2C1=O (stereo not given),-10%,-13%,-30,-15%,x,u
COc1cc(-c2ccc3oc(-c4ccsc4)cc3c2)cc(OC)c1OC,14µM*,-11%,-18,u,x,x
COc1cc(NC(=O)NCCn2nnc3cc(S(=O)(=O)N(C)C)ccc32)cc(OC)c1OC,6%,-19%,7,3%,x,4%[46.1 µM]
O=C1c2cccc3c(O)ccc(c23)C(=O)N1c1ccc(Cl)cc1,399%,13µM*,-72*,-20%,16%[46.1 µM],u
COc1ccc2[nH]cc(CCNc3ncncc3-c3ccccc3Cl)c2c1,x,35µM*,x,x,x,x
O=C(N/N=C/c1ccccc1O)NC12CC3CC(CC(C3)C1)C2,-26%,10%,-30,u,u,u
CC(C)CC(N)c1csc(Nc2cnccn2)n1 (stereo not given),10µM*,7%,80,11µM*,x,x
O=C(O)c1cc(N/N=C/c2ccc3c(c2)OCO3)ccc1Cl,-8%,14µM*,98,-17%,2.5µM*,u
COC(=O)c1ccc(-n2c(C)cc(C(=O)CSc3ccc(NC(C)=O)cc3)c2C)cc1,-14%,u,4,-19%,u,u
Cc1ccc2c(C)nc(Nc3nc(CSc4nnnn4-c4ccccc4)cc(=O)[nH]3)nc2c1,u,11%,-101*,u,-2%,u
SMILES,VACV Venus inh,FMDV antiviral,HCMV inh,VACV mCherry inh,Marburg entry inh,LASV entry inh
CC1CC(C)CN(C(=O)c2ccc3c(=O)n(Cc4ccc5c(c4)OCO5)c(=S)[nH]c3c2)C1 (stereo not given),x,-26%,-81*,x,17%,4%
O=[N+]([O-])c1ccccc1-c1onc(-c2ccccc2Br)c1Br,x,x,11,x,x,x
Cc1cccc(NC(=O)COC(=O)c2ccc([N+](=O)[O-])o2)c1C,-5%,-14%,-32,4%,-6%[46.1 µM],-1%
COc1ccc(Br)cc1C(=O)Nc1cccc(-c2nnc(-c3ccco3)o2)c1,-2%,x,u,i,21µM*,-8%
CCCOc1c(Br)cc(/C=N/O)cc1OC,u,0%,-3,x,10µM*,-15%
Cc1oc(-c2ccccc2NS(C)(=O)=O)nc1CN(C)Cc1ccc(Cl)cc1,-1%,0%,x,-9%,x,x
C=CCS(=O)(=O)c1nc2ccccc2s1,u,u,-97*,x,-31%,u
O=C(c1cccc2ccccc12)N1CCN(S(=O)(=O)c2ccccc2)CC1,-7%,x,x,-3%,x,x
CSc1nc(N(C)NC(=O)c2ccc(Cl)cc2)c2ccccc2n1,u,0%,-65*,-19%,u,u
N=C(N)SCCN,-5%,-2%,21,-20%,35µM*!,22%
O=C(c1cc(C2CC2)nc2ccc(Br)cc12)N1N=C(C(F)F)CC1(O)C(F)F (stereo not given),x,u,-73*,x,u,u
O=C(NCC1CCC2(CCN(Cc3ccccc3O)CC2)O1)C1CCCO1 (stereo not given),-3%,-8%,x,-10%,x,x
CCCCC/C=C\C/C=C\C/C=C\C/C=C\CCCC(=O)O[C@@H](CO)COCCCCCCCCCCCCCCCC,-9%[3.33 µM],-7%[6.7 µM],x,-17%[3.33 µM],x,x
COc1cccc(CNC(=O)c2c(OC)cc(=O)n3c2CCN(C(=O)c2ccccc2Cl)CC3)c1,-8%,-8%,x,i,x,x
COc1ccc(NS(=O)(=O)c2cccc(C(=O)N/N=C/c3ccccc3OC)c2)cc1,-17%,6%,-13,-22%,-5%,4%
NC(=O)c1ccc(N2CCN(c3ccc(O)cc3)CC2)c([N+](=O)[O-])c1,-20%,u,-66*,u,u,-30%
COc1cc(N(C)C)ccc1C=c1c2ccccc2n2c1cc(-c1ccccc1)[n+]2C,-10%,u,-99*,-22%,u,u
Cn1nc(C(F)(F)F)c2cc(NC(=O)OCc3ccc(F)cc3)sc21,-29%,u,-35,u,-4%,13%
CSc1ccc(CN(C)C(=O)C(Cc2ccccc2)NC(=O)c2ccccc2)cc1 (stereo not given),-20%,13%,-67*,-12%,u,u
CCC(Sc1nc2ccccc2c2nc(CCn3c(C)nc4ccccc43)nn12)C(=O)Nc1ccc(F)cc1 (stereo not given),-4%,1%,-9,-7%,x,26%[46.1 µM]
O=C(Nc1cccc(C(F)(F)F)c1)c1cccn(Cc2ccc3c(c2)OC(F)(F)O3)c1=O,x,-24%,-16,x,u,7%
CC(=O)N(C)C[C@@H]1OCc2ccccc2-c2c(n(C)c3ccccc23)C(=O)N([C@@H](C)CO)C[C@@H]1C,x,x,10,x,x,x
